Compound activity from PubChem.
HepG2 tox: kills HepG2 cells in TGF-b inhibitor counter-screen | HepG2 CAGA-GFP viability, ATP luminescence, 18 h | Potency, µM (top dose mostly 46.1 µM), hits mostly cytotoxic | 410,000 compounds, 0.76% hits
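HepG2 CAGA-GFP cells (1000/well, DMEM with 1% FBS) received compound, then TGF-beta at 500 pg/mL final, and were incubated 18 hours at 37 degrees C. Viability was read by CellTiter-Glo luminescence. Media-only wells were set as complete cell-killing and DMSO as no toxicity.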
TDP1 cell CPT: DT40-hTDP1 cell growth loss with CPT; chicken DT40 Tdp1-/-;hTDP1 cells + 20 nM CPT, ATP luminescence, 48 h; Potency, µM (series often up to 46.2 µM), usual class: inhibitors; 420,000 compounds, 12% hits; further: nearly all actives have a fitted effect of over 55% in size
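Chicken DT40 Tdp1-/- cells stably complemented with human TDP1 were seeded at 400 cells/well in medium containing 20 nM camptothecin, exposed to pin-transferred compounds, and grown at 37 °C for at least 48 hr. Viability was read as ATP luminescence.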
TDP1 cell noCPT: qHTS for Inhibitors of human tyrosyl-DNA phosphodiesterase 1 (TDP1): qHTS in cells in absence of CPT | DT40 Tdp1-/- hTDP1 cells, no CPT, ATP luminescence, 48 h | Potency, µM (top dose mostly 46.2 µM), hits mostly inhibitors | AID 686978, 2013 | 420,000 compounds, 15% hits; further: nearly all actives have a fitted effect of over 55% in size
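Stably hTDP1-transfected Tdp1-null chicken DT40 cells were treated with library compounds minus camptothecin and grown for at least 48 hr at 37 °C, after which cellular ATP was quantified by luminescence.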
TGFb inhibitor: TGF-b pathway inhibition | HepG2 CAGA-GFP TGF-b/SMAD3 reporter, GFP fluorescence, 18 h; TGF-beta stimulated, 500 pg/mL final | Potency, µM (highest dose often 46.1 µM), actives largely listed as inhibitors | 410,000 compounds, 1.2% hits; further: nearly all actives have a fitted effect of over 65% in size
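First, reporter cells (HEPG2 CAGA-GFP) rested 2 h at 37 degrees C. Next, compounds were pinned in and TGF-beta added to 500 pg/mL final. After 18 h, GFP was imaged per cell and summed per well.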
HT1080 IDH1KD tx: HT-1080 IDH1 knockdown cell toxicity (counter line); HT-1080 IDH1 knockdown viability, ATP luminescence, 48 h; Potency, µM (series often up to 46.1 µM), usual class: cytotoxic; 360,000 compounds, 2% hits
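Using the IDH1-knockdown HT-1080 line run in the same batch and compound series as the NT line, viability after 48 h at 37 °C was determined by CellTiter-Glo luminescence and expressed as % activity.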
HT1080-NT tox: kills 2HG-producing HT-1080-NT fibrosarcoma cells. HT-1080-NT fibrosarcoma viability, CellTiter-Glo ATP luminescence, 48 h. AID 686970. 360,000 compounds, 1.6% hits. Potency, µM (doses to about 46.1 µM), usual class: cytotoxic;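 further: NT is the 2HG producing partner of a matched IDH1 knockdown line; nearly all actives have a fitted effect of over 55% in size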
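Viability by CellTiter-Glo luminescence after 48 h compound exposure at 37C of HT-1080-NT cells (750/well, RPMI, 5% FBS). % activity scaled between DMSO wells and medium-only wells, then curve-fitted and categorized by curve class.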
A number is an active result; . = inactive; ? = inconclusive; / = no result given. Most compounds without a hit are left out; they make up all but 17% or so of the library. The call rests on the fitted dose curve; in most records, active means well fitted curve in the direction sought with a large enough effect; inconclusive means small, poorly fitted or top-dose-only effect, or another doubt; inactive means no such curve, though single readings can be large; an effect the other way counts as inactive or inconclusive.

SMILES	HepG2 tox	TDP1 cell CPT	TDP1 cell noCPT	TGFb inhibitor	HT1080 IDH1KD tx	HT1080-NT tox
O=C(NCC(=O)N1CCN(c2ccccc2O)CC1)C1CCCCC1	.	3.66µM	?	.	.	.
CCN(CC)C(=O)c1ccc(-c2cccs2)s1	.	.	?	.	.	.
CCN(CC)C(=O)C1=C(C)Nc2nc3ccccc3n2C1c1cccc(Cl)c1 (centres undefined)	.	?	?	.	/	/
CC1=C(C(=O)N(C(C)C)C(C)C)CC(CC(=O)NCc2ccco2)C(=O)N1Cc1ccc(F)cc1 (centres undefined)	.	.	.	.	.	.
Cc1c2cnn(-c3ccccc3)c(=O)c2c(C)n1CC(=O)N1CCN(c2ccc(F)cc2)CC1	.	20.6µM	14.6µM	?	/	/
O=C(Cc1ccccc1)Nc1nnc(-c2ccccc2)o1	.	?	?	.	.	.
CCC(Oc1ccccc1)C(=O)Nc1ccccc1N1CCCC1 (centres undefined)	.	?	?	.	.	.
CC(C)C[C@@H](CN1CCCC1CN1C(=S)NC[C@@H]1Cc1ccccc1)N1C[C@H](Cc2ccccc2)N(CC2CCCCC2)C1=S (some centres undefined)	/	?	?	/	.	.
O=C(NC12CC3CC(CC(C3)C1)C2)c1c(Cl)cccc1Cl	.	.	.	.	.	.
Cc1ccn2c(Nc3ccc4c(c3)OCCO4)c(-c3ccc(C)o3)nc2c1	.	20.6µM	?	.	/	/
Cc1ccc(Nc2cc(C)c(C#N)c3nc4ccccc4n23)c(C)c1	.	15µM	13µM	.	/	/
CC(C)(C)c1ccc(C(=O)Nc2ccc(-c3nc4ccccc4o3)c(O)c2)cc1	.	.	.	.	/	/
COc1ccc(C(CNC(=O)c2cccc(S(=O)(=O)N3CCCCC3)c2)N2CCCC2)cc1 (centres undefined)	.	.	.	.	.	.
COc1ccc(OC)c(-c2cc(C(=O)Nc3ccc(C)c(C)c3)no2)c1	.	?	18.4µM	.	/	/
CC(C)(C)c1ccc(NC(=O)c2cc(C3CCCN(C(=O)CCc4ccccc4)C3)on2)cc1 (centres undefined)	.	8.2µM	12µM	.	.	.
COCC1CCCCN1C(=O)c1ccc(OC)c(OC2CCN(C(C)C)CC2)c1 (centres undefined)	.	.	.	.	.	.
Cc1cccc(-n2c(-c3ccco3)nc3c(cnn3-c3ccc(F)cc3)c2=O)c1	.	16µM	16µM	?	/	/
Cc1cccc(NC(=O)c2cc(S(=O)(=O)NCCc3ccccc3)ccc2F)c1C	.	.	.	.	/	/
CCc1ccc(N2CC(C(=O)Nc3ccccc3N3CCCC3)CC2=O)cc1 (centres undefined)	.	12µM	12µM	.	?	?
Cc1ccc(S(=O)(=O)N2CCN(CC(=O)Nc3ccc([N+](=O)[O-])cc3)CC2)cc1C	.	?	16µM	.	.	.
CC(=O)c1cccc(OC(=O)c2ccc3c(=O)n4c(nc3c2)CCC4)c1	.	.	.	.	.	.
COc1cc2c(cc1OC)CN(C(=O)c1cc3ccccc3oc1=O)CC2	.	10.3µM	11.6µM	?	16.4µM	?
C=CCc1cc(/C=N/n2cnnc2)cc(OCC)c1O	.	.	?	.	.	.
Cc1cc(C)cc(-n2ccnc2SCC(=O)Nc2ccc(C)cc2C)c1	.	16µM	21µM	?	/	/
CN(C(=O)c1cc2nc(-c3ccc4c(c3)OCO4)cc(C(F)(F)F)n2n1)c1ccc(OC(F)(F)F)cc1	.	.	.	.	/	/
CC(C)N1CN(c2ccccc2)C(=S)N(c2ccccc2)C1	.	?	23.1µM	.	.	.
COc1ccc(CNc2ccc(Br)cc2)cc1	.	?	.	.	.	.
